A selection: hits, their analogues and other compounds. The true share with any hit is near 3.4%.
FXN GAA850 act – frataxin GAA850 promoter activation; 0.56% of 360,000 active; HEK293 lucGAA850 FXN promoter luciferase reporter, 24 h; percent of 10 µM SAHA response; activation, % at 6 µM;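 active = activation above the average of all compounds screened plus 3 SD, cutoff fixed separately per campaign, cut at about 7.5% in these data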;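 also: 0% = DMSO wells and 100% = 10 µM SAHA wells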
H9c2 protect – protects H9c2 cardiomyocytes from peroxide injury | H2O2 injury protection, ATPLite, 2 h | 0.63% of 360,000 active | protection from H2O2 cell death, % at 20 µM;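 active = compounds giving at least 50% protection of heart cells from peroxide-induced death in the single-dose screen, raw or plate-pattern-corrected value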;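 also: 0% = DMSO wells with peroxide and 100% = DMSO wells without peroxide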
NR2F2 inh – blocks human COUP-TFII nuclear receptor | P24468 | HEK293T NGFI-A luciferase reporter, luminescence | inhibition, % at 8.6 µM | 0.7% of 370,000 active;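 active = inhibition above a per-plate cutoff, mean inhibition of test wells between control levels plus 3 SD, cut at about 38% in these data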;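 also: cells cotransfected with COUP-TFII expression vector driving the NGFI-A reporter; 0% = median of COUP-TF2 test wells and 100% = reporter-only cells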
Target sequence (P24468 whole entry, looked up): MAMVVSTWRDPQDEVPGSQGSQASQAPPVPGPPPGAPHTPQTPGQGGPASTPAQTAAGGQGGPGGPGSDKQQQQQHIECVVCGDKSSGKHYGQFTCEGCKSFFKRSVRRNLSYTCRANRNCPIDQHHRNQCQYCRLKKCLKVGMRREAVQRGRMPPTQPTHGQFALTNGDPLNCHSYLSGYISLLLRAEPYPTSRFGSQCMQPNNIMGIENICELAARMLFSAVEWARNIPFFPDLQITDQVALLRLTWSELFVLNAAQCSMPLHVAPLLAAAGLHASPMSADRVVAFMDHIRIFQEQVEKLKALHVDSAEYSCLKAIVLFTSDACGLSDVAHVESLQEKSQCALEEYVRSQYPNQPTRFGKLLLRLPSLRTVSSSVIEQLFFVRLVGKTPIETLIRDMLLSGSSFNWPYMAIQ
GalR3 antag – antagonists of human GalR3; 0.44% of 360,000 active; O60755; inhibition, % at 3 µM; AID 651719; HEK293 GalR3-CNG cAMP membrane potential fluorescence; galR3 body fused to GalR1 C-terminus;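 active = inhibition above the screen-wide average plus 3 SD, cut at about 13% in these data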;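 also: forskolin and galanin both at EC90 stimulate the cells; cAMP rise reported by CNG channel membrane potential dye signal; 0% = forskolin plus galanin with DMSO and 100% = forskolin alone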
Gli-Sufu block – Gli-Sufu pathway antagonism; AID 588413; inhibition, % at 5 µM; 0.74% of 340,000 active; Sufu-KO-LIGHT fibroblasts, Gli luciferase reporter luminescence;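 active = inhibition above about 55%, limit read from the data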;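 also: 0% = DMSO-treated cells and 100% = wells with medium but no cells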
SMARCA2 activ – SMARCA2 function activation, primary screen; MG213 cells, MMTV-luciferase reporter, dexamethasone, overnight; activation, % at 9.1 µM; 1% of 370,000 active; AID 652017; in the data active = activation above about 7.8%;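 also: 0% = vehicle wells and 100% = reference activator wells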
Gal4-VP16 ctr – inhibits VP16 reporter, flagging COUP-TFII antagonist hits. shares compounds with NR2F2 inh. HEK293 Gal4-VP16 luciferase reporter, luminescence. inhibition, % at 8.5 µM. 25% of 2,500 active; in the data active = inhibition above about 13%
NR2F2 inh conf – confirmation of human COUP-TFII (NR2F2) inhibitors; HEK293 NGFI-A luciferase reporter, luminescence; shares compounds with NR2F2 inh; 45% of 2,500 active; inhibition, % at 8.5 µM; AID 687008;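 active = mean inhibition over three repeats above a set limit taken from the earlier primary screen, cut at about 38% in these data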;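 also: 100% = cells given the luciferase reporter alone without the COUP-TF2 vector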
* hit, by the source's call; / = no result given.

SMILES	FXN GAA850 act	H9c2 protect	NR2F2 inh	GalR3 antag	Gli-Sufu block	SMARCA2 activ	Gal4-VP16 ctr	NR2F2 inh conf
O=C1C(NC(=O)N2c3ccccc3C=Cc3ccccc32)CCCCN1Cc1ccc(Cl)cc1 (centres undefined)	/	/	16	/	/	-3	/	/
CCOc1ccc(C2CC(c3ccc(OC)cc3)n3ncnc3N2)cc1 (centres undefined)	3	8	-23	4	-20	0	/	/
CC(C)c1ccc(CC(=O)N2CCC2(C)C(=O)Nc2cnc3ccccc3c2)cc1 (centres undefined)	0	-9	45*	-9	/	-7	-3	11
COc1ccc(-c2nc(N)n(C(=O)c3cccs3)n2)cc1	1	-1	12	-3	2	-4	/	/
Cc1ccccc1C(=O)N1CCN(c2ccc(NC(=O)CSc3ccc(Cl)cc3)cc2)CC1	-7	-13	54*	-6	-3	-7	0	57*
COc1ccc(F)cc1CSc1nnnn1-c1ccc(O)cc1	0	-7	3	-9	-16	-6	/	/
O=C(CSCCO)Nc1cccc2ccccc12	-2	6	19	-2	3	-1	/	/
Cc1cccc(NC(=O)c2ccc(C3SCC(=O)N3CCc3ccccc3)cc2)c1 (centres undefined)	-5	-4	45*	2	1	-7	4	12
CC(C)CC(=O)N=C1SC2CS(=O)(=O)CC2N1Cc1ccccc1Cl (centres undefined)	-1	-6	1	-1	2	-1	/	/
O=C(NCCc1ccc(F)cc1)c1ccc(Cl)c(S(=O)(=O)N2CCOCC2)c1	-1	1	40*	-5	4	-4	-10	8
O=[N+]([O-])c1cccc(-c2nnc(-c3ccccc3)o2)c1	4	-3	-38	-7	-112	3	/	/
COc1ccc(-c2cc(C(=O)NCC3CCCO3)c3ccccc3n2)cc1 (centres undefined)	1	3	-17	-7	-8	2	/	/
NC(=S)N/N=C1\CCSc2ccc(Cl)cc21	-2	-6	37*	-8	9	-6	-1	33
S=C(NCCCc1cnc[nH]1)NCCCN(Cc1ccc(Cl)cc1)c1ccc(Br)cn1	3	2	38*	-3	/	-5	10	-2
CCOc1cc(/C=C2\CN(C)C/C(=C\c3ccc(O)c(OCC)c3)C2=O)ccc1O	-13	17	78*	-7	27	5	57*	82*
Cc1cccc(Cn2c(NCCO)nc3c2c(=O)n(C)c(=O)n3C)c1	-2	-3	52*	-5	36	-5	-7	25
COc1ccc(C(C)(NC(C)=O)c2nc(-c3ccncc3)cs2)cc1 (centres undefined)	0	0	10	-6	/	0	/	/
COc1ccc(-c2cc(N)n(S(=O)(=O)c3ccc(F)cc3)n2)cc1OC	-2	-34	46*	4	7	-4	6	31
COC(=O)C1CCN(C(=O)c2cc(-c3ccc(Cl)s3)nc3ccccc23)CC1	1	-27	38*	0	1	-4	-6	4
CCc1cccc(NC(=O)Cc2ccc(OC)c(OC)c2)c1	0	-17	40*	1	22	-5	12	32
COC(=O)c1ccc2nc(NC(=O)C(C)(C)C)sc2c1	-8	-15	66*	-6	-15	-5	-75	35
CCN1CCN(c2cc(C)c3cc(NC(=S)N4CCCC(C)C4)ccc3n2)CC1 (centres undefined)	-11	2	46*	-5	19	-4	26*	35
COc1ccc(OCCNC(=O)C2(C)CCN2Cc2ccc3ccccc3c2)cc1 (centres undefined)	-3	4	-12	-8	/	1	/	/
Cc1ccc(S(=O)(=O)N(C)C)cc1-n1c(SCC(=O)Nc2ccc(F)c(F)c2F)nc2ccccc2c1=O	-1	-7	5	-3	1	-3	/	/
CCOC(=O)c1c(CN2CCN(CCO)CC2)n(-c2ccccc2)c2cc(Br)c(O)cc12	-1	-3	43*	2	18	-3	2	-4
SMILES	FXN GAA850 act	H9c2 protect	NR2F2 inh	GalR3 antag	Gli-Sufu block	SMARCA2 activ	Gal4-VP16 ctr	NR2F2 inh conf
CN(C)c1ccc(C=c2c3cc([N+](=O)[O-])ccc3n3c2cc(-c2ccccc2)[n+]3C)cc1	-6	-20	68*	-2	81*	-9	53*	59*
Cc1nc2sc(C(N)=O)c(N)c2c2c1CCCC2	-6	-1	51*	-6	-20	-4	9	21
Cc1ccccc1OCCn1c(=O)oc2ccccc21	-1	-10	-11	-4	-15	-1	/	/
CCCc1c(-c2ccc(OC)cc2)ncn1CCc1ccccc1OC	/	/	47*	0	/	-7	-8	-6
COc1cc(N(C)C)ccc1C=c1c2ccccc2n2c1cc(-c1ccccc1)[n+]2C	-9	-20	67*	-7	91*	-10	9	73*
COC(=O)Cc1c(C)c2ccc(O)c(CNCc3ccc(OC)c(OC)c3)c2oc1=O	0	-4	6	-10	-11	1	/	/
COC(=O)[C@]12C[C@H](CC(=O)N3CCN(C(=O)c4ccco4)CC3)C(=O)N(Cc3ccccc3)C1=C[C@H](COCc1ccccc1)O[C@@H]2C	/	/	10	/	/	0	/	/
O=C(Nc1ccc(OCC(F)(F)C(F)F)c(C(F)(F)F)c1)c1ccccc1	1	-21	-4	-3	-4	-1	/	/
COc1ccccc1N1CCN(C(=O)CSc2nnc3n2C(C)(C)Cc2ccccc2-3)CC1	-8	0	63*	-8	19	-4	4	45*
O=C(C1CCC(CNS(=O)(=O)c2cccs2)CC1)N1CCN(c2ccc(Cl)cc2)CC1 (centres undefined)	-5	-13	60*	-9	43	-6	4	59*
O=C(Nc1ccc(N2CCN(C(=O)c3ccco3)CC2)c(Cl)c1)c1cc2ccccc2o1	-15	45	63*	0	7	-3	5	51*
CN(C(=O)c1ccno1)c1nnc(-c2ccccn2)s1	0	-3	-30	3	-31	-1	/	/
COc1ccc([C@H]2OC(=O)C[C@@H]2C(=O)N2CCN(c3ccccc3F)CC2)cc1OC	/	/	-18	/	/	-2	/	/
CCCCNc1nc2c(c(=O)[nH]c(=O)n2C)n1CCCc1ccccc1	0	2	-1	1	/	2	/	/
O=C(Nc1cccc(Cl)c1)c1ccc(F)c(S(=O)(=O)NCc2cccs2)c1	-1	-13	38*	-6	8	-6	-10	13
CCCCCCNC(=O)C1CSCCS(=O)(=O)N1Cc1ccc(OC)cc1 (centres undefined)	/	/	-9	/	/	-1	/	/

Assay outcomes: PubChem BioAssay, several laboratories
